Measurements reported in PubChem BioAssay (NCATS).
Results filed as inconclusive are left out. A call without a number means that no potency is given here. Active and inactive are the calls of the source. Unless noted, the call rests on the fitted dose curve; in most records, active means well fitted curve in the direction sought with a large enough effect; inconclusive means small, poorly fitted or top-dose-only effect, or another doubt; inactive means no such curve, though single readings can be large; an effect the other way counts as inactive or inconclusive.

Columns and labels:
[1] = molecular target: Cytochrome P450 1A2 (Homo sapiens) (UniProt P05177); assay: p450-cyp1a2 (AID 410; calls by dose curve; further: potency means the concentration at half of the fitted maximal effect)
Chain of Cytochrome P450 1A2 (Homo sapiens) (P05177 whole entry, looked up): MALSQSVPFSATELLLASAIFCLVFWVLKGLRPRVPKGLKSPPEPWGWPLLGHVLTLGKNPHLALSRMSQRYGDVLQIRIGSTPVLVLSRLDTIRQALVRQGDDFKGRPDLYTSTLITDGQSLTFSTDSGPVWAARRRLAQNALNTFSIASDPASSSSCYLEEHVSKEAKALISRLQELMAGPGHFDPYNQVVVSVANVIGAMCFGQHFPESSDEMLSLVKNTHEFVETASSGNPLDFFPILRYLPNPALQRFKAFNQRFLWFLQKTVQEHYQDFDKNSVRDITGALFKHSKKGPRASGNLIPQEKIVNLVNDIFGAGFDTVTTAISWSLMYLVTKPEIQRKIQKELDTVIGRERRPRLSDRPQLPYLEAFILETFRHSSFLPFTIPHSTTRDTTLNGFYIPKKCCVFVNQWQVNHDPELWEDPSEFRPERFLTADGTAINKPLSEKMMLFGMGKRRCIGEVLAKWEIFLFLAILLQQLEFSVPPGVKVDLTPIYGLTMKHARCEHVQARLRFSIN
In short: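 O-Demethylation of luciferin 6' methyl ether by human CYP1A2 is monitored as luciferase luminescence. Substrate sits at Km (100uM); enzyme is 20nM. Values are scaled to 57 uM furafylline as maximal inhibition.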

[2] = molecular target: Glucocorticoid receptor (Homo sapiens) (UniProt P04150); assay: GR-GFP Redistribution (AID 450;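 active means compounds whose dose series gives a full or clear partial fitted curve of increased nuclear translocation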; further: potency means the concentration at half of the fitted maximal effect); conditions: U2OS GR-GFP nuclear translocation, laser cytometry, 2 h
Chain of Glucocorticoid receptor (Homo sapiens) (P04150 whole entry, looked up, the tested form may be a part): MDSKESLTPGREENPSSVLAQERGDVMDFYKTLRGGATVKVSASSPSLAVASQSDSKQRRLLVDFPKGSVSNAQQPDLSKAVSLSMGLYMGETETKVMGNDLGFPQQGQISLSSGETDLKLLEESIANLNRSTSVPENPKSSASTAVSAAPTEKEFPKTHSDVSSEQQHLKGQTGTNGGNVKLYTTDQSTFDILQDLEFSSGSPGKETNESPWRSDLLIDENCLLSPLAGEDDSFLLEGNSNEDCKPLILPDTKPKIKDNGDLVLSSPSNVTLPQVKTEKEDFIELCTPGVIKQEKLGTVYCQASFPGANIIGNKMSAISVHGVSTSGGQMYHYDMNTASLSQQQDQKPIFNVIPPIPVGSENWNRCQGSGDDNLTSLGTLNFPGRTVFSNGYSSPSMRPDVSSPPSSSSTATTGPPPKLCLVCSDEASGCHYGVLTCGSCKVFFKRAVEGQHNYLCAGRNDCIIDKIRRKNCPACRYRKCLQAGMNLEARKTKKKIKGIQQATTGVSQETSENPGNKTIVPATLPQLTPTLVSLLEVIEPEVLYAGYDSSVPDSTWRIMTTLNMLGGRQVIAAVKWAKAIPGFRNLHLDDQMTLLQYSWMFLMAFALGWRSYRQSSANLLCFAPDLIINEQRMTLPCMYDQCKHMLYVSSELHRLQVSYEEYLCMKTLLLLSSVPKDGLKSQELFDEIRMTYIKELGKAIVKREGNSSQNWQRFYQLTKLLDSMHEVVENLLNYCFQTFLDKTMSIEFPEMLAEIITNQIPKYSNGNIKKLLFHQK

[3] = molecular target: Glucocorticoid receptor (Homo sapiens) (UniProt P04150); assay: GR-EFC Redistribution (AID 451; calls by dose curve; further: potency means the concentration at half of the fitted maximal effect); conditions: CHO-K1 GR-EFC translocation, beta-gal luminescence, 2 h
In short: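 Translocation of GR-ED fusion to nuclear EA restores b-gal, read by luminescence after 1 h room-temperature detection. Engineered CHO-K1 biosensor cells, 1,000/well, exposed 2 h at 37 C to titrations up to 46 uM final.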

[4] = molecular target: Mitogen-activated protein kinase 10 (Mus musculus) (UniProt Q61831); assay: JNK3 AlphaScreen Assay (AID 530; active means well fitted curve in either direction with a large enough effect, not every such curve was filed as active;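 further: kinase came from lysate of stimulated human HepG2 cells; signal reports phosphorylation of biotinylated GST-cJun 1-79 at Ser73 with 10 µM ATP; series mostly up to about 57 µM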)
In short: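 qHTS titrations with 15 min compound pre-incubation before adding ATP (10 uM final). Read-out: AlphaScreen of Ser73-phosphorylated biotin-GST-cJun using HepG2 lysate JNK3 activated by IL-1β and TNFα.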

[5] = molecular target: Cytochrome P450 2D6 (Homo sapiens) (UniProt P10635); assay: qHTS Assay for Inhibitors and Substrates of Cytochrome P450 2D6 (AID 891); further: potency means the concentration at half of the fitted maximal effect; nearly all actives have a fitted effect of over 60% in size
Chain of Cytochrome P450 2D6 (Homo sapiens) (P10635 whole entry, looked up): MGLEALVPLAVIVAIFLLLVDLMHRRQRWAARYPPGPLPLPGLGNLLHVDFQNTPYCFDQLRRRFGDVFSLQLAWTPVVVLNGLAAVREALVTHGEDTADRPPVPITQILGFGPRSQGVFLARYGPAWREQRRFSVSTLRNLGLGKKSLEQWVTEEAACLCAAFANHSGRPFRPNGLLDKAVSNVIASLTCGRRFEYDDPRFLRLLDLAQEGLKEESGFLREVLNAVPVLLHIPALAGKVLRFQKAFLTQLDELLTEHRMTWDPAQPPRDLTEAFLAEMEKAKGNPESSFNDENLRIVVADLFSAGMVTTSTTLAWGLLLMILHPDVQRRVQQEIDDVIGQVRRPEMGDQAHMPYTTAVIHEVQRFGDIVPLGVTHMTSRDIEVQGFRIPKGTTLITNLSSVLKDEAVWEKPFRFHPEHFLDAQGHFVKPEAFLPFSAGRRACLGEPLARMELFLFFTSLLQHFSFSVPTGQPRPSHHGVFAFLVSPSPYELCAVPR
In short: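 Luminescent read-out of luciferin formed by 5 nM human CYP2D6 demethylating 30 uM Luciferin-ME EGE (Km level) over 60 min at room temperature after NADPH regeneration addition. Data normalized to full inhibition by 1.43 uM quinidine.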

[6] = molecular target: Ubiquitin carboxyl-terminal hydrolase 1 (Homo sapiens) (UniProt O94782); assay: Inhibitors of USP1/UAF1: Pilot qHTS (AID 504865);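 further: rhodamine fluorescence freed from ubiquitin-rhodamine substrate followed over time; top concentration of the series differs between compounds; nearly all actives have a fitted effect of over 35% in size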
Chain of Ubiquitin carboxyl-terminal hydrolase 1 (Homo sapiens) (O94782 whole entry, looked up): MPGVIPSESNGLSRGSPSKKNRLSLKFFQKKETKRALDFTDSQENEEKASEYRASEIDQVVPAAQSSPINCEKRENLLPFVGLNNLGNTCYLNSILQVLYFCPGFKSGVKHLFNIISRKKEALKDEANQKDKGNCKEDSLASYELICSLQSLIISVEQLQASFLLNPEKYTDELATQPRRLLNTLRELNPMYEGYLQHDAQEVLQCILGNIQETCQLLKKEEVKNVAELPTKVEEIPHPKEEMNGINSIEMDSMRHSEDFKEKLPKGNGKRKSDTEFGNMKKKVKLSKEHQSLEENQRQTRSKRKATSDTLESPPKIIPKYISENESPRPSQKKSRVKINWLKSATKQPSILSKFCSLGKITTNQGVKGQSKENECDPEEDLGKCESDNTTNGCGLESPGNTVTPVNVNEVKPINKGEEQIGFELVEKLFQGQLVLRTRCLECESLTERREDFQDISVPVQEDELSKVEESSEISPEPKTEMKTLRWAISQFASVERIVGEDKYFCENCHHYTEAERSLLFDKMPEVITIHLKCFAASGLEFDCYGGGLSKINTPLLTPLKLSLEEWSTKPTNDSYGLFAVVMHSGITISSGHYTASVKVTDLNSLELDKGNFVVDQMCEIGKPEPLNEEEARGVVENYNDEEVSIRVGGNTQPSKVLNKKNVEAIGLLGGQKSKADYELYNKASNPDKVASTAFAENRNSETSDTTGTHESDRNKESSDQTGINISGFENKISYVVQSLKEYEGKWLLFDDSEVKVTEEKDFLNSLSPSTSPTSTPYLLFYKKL
In short: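 Enzyme-free wells gave the negative control, while test wells held 1nM USP1/UAF1 preincubated with compound for 15 min at room temperature. Ub-Rho at 150nM final started the reaction, and fluorescence at 480/540 nm was recorded kinetically.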

[7] = molecular target: DNA dC->dU-editing enzyme APOBEC-3G (Homo sapiens) (UniProt Q9HC16); assay: qHTS for inhibitors of Vif-A3G interactions: Validation (AID 588379)
Chain of DNA dC->dU-editing enzyme APOBEC-3G (Homo sapiens) (Q9HC16 whole entry, looked up): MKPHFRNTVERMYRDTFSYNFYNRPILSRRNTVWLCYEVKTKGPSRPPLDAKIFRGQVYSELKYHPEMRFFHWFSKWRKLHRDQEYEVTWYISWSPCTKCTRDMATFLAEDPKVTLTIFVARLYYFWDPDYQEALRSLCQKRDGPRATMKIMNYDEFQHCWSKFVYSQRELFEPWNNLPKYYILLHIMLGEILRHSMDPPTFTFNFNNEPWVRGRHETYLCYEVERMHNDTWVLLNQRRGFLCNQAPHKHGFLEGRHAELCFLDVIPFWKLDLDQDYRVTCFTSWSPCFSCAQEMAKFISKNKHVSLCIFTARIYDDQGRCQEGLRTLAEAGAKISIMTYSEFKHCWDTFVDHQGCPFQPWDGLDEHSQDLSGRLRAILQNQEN
In short: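 Yellow fluorescence (Ex 488, Em 500-530) of Vif-coexpressing HeLa A3G-eYFP cells, scanned by Acumen cytometer, reports blocked A3G degradation. Cells plated at 700/well overnight at 37 deg C before compound addition, then a further overnight compound incubation at 37 deg C.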

[8] = test system: Zika virus NS2B-NS3 protease; assay: Primary screen GU AMC qHTS for Zika virus inhibitors (AID 1347154); further: nearly all actives have a fitted effect of over 70% in size
In short: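 Fluorogenic AMC-substrate cleavage by noncovalent NS2B-NS3 protease complex (25 nM, pH 8.0 Tris buffer with Tween 20) followed for 15 minutes at room temperature (~20% conversion). Percent inhibition from ex340/em450 signal change, fitted by 4-parameter Hill equation.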

[9] = Primary qHTS for small molecule stabilizers of the endoplasmic reticulum resident proteome: Secreted ER Calcium Modulated Protein (SERCaMP) assay (AID 1508630)
In short: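 The SH-SY5Y reporter protocol was run at 3 concentrations up to 38.3 uM (primary) or 11 concentrations (follow-up): 16 h compound, 100 nM thapsigargin for 4 h, then extracellular luciferase luminescence.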

[10] = AP1 Signaling Pathway (AID 357; active means well fitted curve in either direction with a large enough effect, not every such curve was filed as active;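 further: ME-180 reporter cells stimulated with EGF at its EC50 level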)
In short: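 In this screen, ME-180 cells in Opti-MEM with 0.5% dialyzed FBS received EC50 EGF and compound titrations for 5 h. AP-1 reporter beta-lactamase was detected via CCF4 ratio, giving AC50 for positive and negative modulators.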

[11] = molecular target: Cytochrome P450 3A4 (Homo sapiens) (UniProt P08684); assay: qHTS Assay for Activators of Cytochrome P450 3A4 (AID 885); further: nearly all actives have a fitted effect of over 65% in size
Chain of Cytochrome P450 3A4 (Homo sapiens) (P08684 whole entry, looked up): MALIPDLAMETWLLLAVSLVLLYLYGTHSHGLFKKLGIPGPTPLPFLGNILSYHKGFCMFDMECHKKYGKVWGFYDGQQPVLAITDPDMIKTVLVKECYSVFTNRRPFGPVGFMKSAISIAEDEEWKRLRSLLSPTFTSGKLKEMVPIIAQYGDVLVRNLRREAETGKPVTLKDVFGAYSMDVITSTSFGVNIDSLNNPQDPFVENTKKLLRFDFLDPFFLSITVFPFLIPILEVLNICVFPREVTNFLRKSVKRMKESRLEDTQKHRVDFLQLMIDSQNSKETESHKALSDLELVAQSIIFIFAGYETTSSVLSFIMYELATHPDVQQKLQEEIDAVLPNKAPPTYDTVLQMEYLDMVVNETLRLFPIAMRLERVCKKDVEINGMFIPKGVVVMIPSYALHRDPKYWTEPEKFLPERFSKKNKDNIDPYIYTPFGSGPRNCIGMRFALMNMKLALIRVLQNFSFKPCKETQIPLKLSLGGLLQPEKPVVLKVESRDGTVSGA
In short: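 Activators are scored by enhanced luminescence from CYP3A4 conversion of luciferin-PPXE (25uM, equal to KM) to luciferin, after 60 min at RT with an NADPH-regenerating system.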

[12] = molecular target: 3',5'-cyclic-AMP phosphodiesterase 4B (Homo sapiens) (UniProt Q07343); assay: qHTS Assay for Inhibitors of PDE-IV (AID 607; active means well fitted activation curve with a large enough effect in the main read-out, with a control signal flat, not every such curve was filed as active)
Chain of 3',5'-cyclic-AMP phosphodiesterase 4B (Homo sapiens) (Q07343 whole entry, looked up): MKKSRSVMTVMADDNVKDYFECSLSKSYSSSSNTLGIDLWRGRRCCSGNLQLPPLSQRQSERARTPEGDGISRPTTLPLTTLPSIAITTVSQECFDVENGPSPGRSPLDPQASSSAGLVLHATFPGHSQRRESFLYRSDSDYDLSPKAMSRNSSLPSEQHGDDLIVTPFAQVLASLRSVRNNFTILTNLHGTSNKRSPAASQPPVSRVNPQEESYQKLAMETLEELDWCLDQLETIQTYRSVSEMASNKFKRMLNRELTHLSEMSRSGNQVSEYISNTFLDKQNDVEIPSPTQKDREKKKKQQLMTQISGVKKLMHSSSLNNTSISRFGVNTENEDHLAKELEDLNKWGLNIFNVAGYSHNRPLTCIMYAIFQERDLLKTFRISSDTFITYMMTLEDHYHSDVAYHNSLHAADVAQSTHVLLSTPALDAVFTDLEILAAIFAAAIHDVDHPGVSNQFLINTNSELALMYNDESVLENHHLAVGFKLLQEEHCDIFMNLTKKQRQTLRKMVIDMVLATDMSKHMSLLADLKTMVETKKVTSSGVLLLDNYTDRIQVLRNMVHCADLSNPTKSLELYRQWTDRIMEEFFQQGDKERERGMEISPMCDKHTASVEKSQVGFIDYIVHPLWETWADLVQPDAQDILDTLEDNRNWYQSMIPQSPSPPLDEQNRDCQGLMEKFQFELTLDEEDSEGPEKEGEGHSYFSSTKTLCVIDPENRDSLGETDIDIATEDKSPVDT
In short: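 The readout is membrane depolarisation from a cAMP-sensing CNG channel, detected with a potential dye at ex 535/em 590. Cells were HEK293-derived (endogenous PDE-IV) at 1000 cells/well, titrated up to 22.9 uM final.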

Row | SMILES | Potency [1] | Potency [2] | Potency [3] | outcome [4] | Potency [5] | Potency [6] | Potency [7] | Potency [8] | Potency [9] | outcome [10] | Potency [11] | Potency [12]
1 | Cn1cc(C(=O)C(=O)N[C@H]2CN3CCC2CC3)c2ccccc21 | 15.8 µM (active) | > 46 µM (inactive) | > 46 µM (inactive) | inactive | 0.0631 µM (active) | inactive | inactive | inactive | inactive | – | – | –
2 | C[C@H](N)Cc1cnc[nH]1 | – | > 46 µM (inactive) | > 46 µM (inactive) | inactive | – | inactive | inactive | inactive | inactive | inactive | – | –
3 | NCCCP(=O)(O)CC1CCCCC1 | – | > 46 µM (inactive) | > 46 µM (inactive) | inactive | – | inactive | inactive | inactive | inactive | – | – | –
4 | CCN1C[C@]2(COC)[C@H](O)C[C@H](OC)[C@]34C1C([C@H](OC)[C@H]23)[C@]1(OC(C)=O)C2[C@@H](OC(=O)c3ccccc3)C(O)(C[C@H]24)[C@@H](OC)[C@@H]1O | – | – | – | – | – | inactive | – | inactive | inactive | – | – | –
5 | CCN1C[C@]2(COC(=O)c3ccccc3N3C(=O)C[C@H](C)C3=O)CC[C@H](OC)[C@@]34[C@@H]5C[C@H]6[C@H](OC)[C@H]5[C@](O)(C[C@@H]6OC)[C@@](O)([C@@H](OC)[C@@H]23)[C@@H]14 | – | – | > 46 µM (inactive) | – | – | inactive | inactive | inactive | inactive | – | – | –
6 | NC(=NCCc1ccc(I)cc1)SCCCc1cnc[nH]1 | 15.8 µM (active) | > 46 µM (inactive) | > 46 µM (inactive) | inactive | – | inactive | inactive | inactive | inactive | – | inactive | –
7 | O=C(/C=C\c1ccc(Cl)cc1)N[C@@]12CCC(=O)[C@@H]3Oc4c(O)ccc5c4[C@@]31CCN(CC1CC1)[C@@H]2C5 | – | 1.63 µM (active) | > 46 µM (inactive) | inactive | 5.01 µM (active) | inactive | inactive | inactive | inactive | – | inactive | –
8 | CN(C(=O)Cc1ccc(Cl)c(Cl)c1)[C@H](CN1CCCC1)c1cccc(N=C=S)c1 | – | > 46 µM (inactive) | > 46 µM (inactive) | inactive | – | – | inactive | inactive | inactive | – | – | inactive
9 | CC(=O)N1CC[N+](C)(C)CC1 | inactive | – | > 46 µM (inactive) | inactive | – | – | inactive | inactive | inactive | – | – | inactive
10 | CCCCC[C@H]1C(=O)O[C@H](C)[C@H](NC(=O)c2cccc(NC=O)c2O)C(=O)O[C@@H](C)[C@@H]1OC(=O)CC(C)C | – | – | – | – | – | – | – | inactive | inactive | – | – | –
11 | CC1=C(O)C(=O)[C@H]2O[C@@H]2C1=O | inactive | – | > 46 µM (inactive) | inactive | – | inactive | – | inactive | inactive | – | – | –
12 | C=C1[C@@H](O)C2C=CC[C@H](C)C(=O)[C@@](C)(O)C=C[C@@H](OC(C)=O)[C@@]23C(=O)N[C@H](Cc2ccccc2)[C@@H]3[C@@H]1C (stereo partly specified) | inactive | > 46 µM (inactive) | > 46 µM (inactive) | inactive | – | inactive | inactive | inactive | inactive | – | inactive | –
13 | CN(C(=O)Cc1ccc(Cl)c(Cl)c1)[C@H](CN1CCCC1)c1ccccc1 | 31.6 µM (active) | > 46 µM (inactive) | > 46 µM (inactive) | inactive | – | – | inactive | inactive | inactive | – | inactive | –
14 | CC[N+](CC)(CCCNC1=CC(=O)C(NCCC[N+](CC)(CC)Cc2ccccc2)=CC1=O)Cc1ccccc1 | – | – | > 46 µM (inactive) | – | – | – | inactive | inactive | inactive | – | – | –
15 | CS(=O)(=O)Nc1ccc(Cc2noc(-c3ccc4[nH]cc(CCN)c4c3)n2)cc1 | 0.0316 µM (active) | – | > 46 µM (inactive) | – | 0.126 µM (active) | inactive | inactive | inactive | inactive | – | inactive | –
16 | c1ccc([C@H]2CNCc3ccccc32)cc1 | inactive | > 46 µM (inactive) | > 46 µM (inactive) | inactive | 5.01 µM (active) | inactive | inactive | inactive | inactive | – | inactive | –
17 | CC(C)(Cc1c[nH]c2ccc(Cl)cc12)NCCOc1ccccc1OCC1CC1 | – | > 46 µM (inactive) | > 46 µM (inactive) | inactive | – | – | inactive | inactive | inactive | – | – | –
18 | C#CCN1C(C)=C(C(=O)CCO)[C@@H](c2cccc(-n3oo3)c2)C(C(=O)OC)=C1C | – | > 46 µM (inactive) | > 46 µM (inactive) | inactive | – | – | inactive | inactive | inactive | – | – | –
19 | O[C@@H](Cc1ccncc1)C(Cl)(Cl)Cl | – | > 46 µM (inactive) | > 46 µM (inactive) | inactive | – | inactive | inactive | inactive | – | – | – | inactive
20 | O=C(CCCN1CCC2(CC1)C(=O)N(Cc1cccc(F)c1)CN2c1ccccc1)c1ccc(F)cc1 | – | > 46 µM (inactive) | > 46 µM (inactive) | – | 3.16 µM (active) | – | inactive | inactive | – | – | inactive | –
